Reference: article PMC5540273 (PLoS ONE, 2017)

tested on: p38-delta; settings: concentration: 1 μM,replicates: in singlicate; n = 1
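Note: KINOMEscan kinase panel screen.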

| Compound | %Inh [%] |
| --- | --- |
| Cl.Cl.NC[C@H](CC1CCCCC1)NC(=O)c1cc(Br)c(-c2ccnc3[nH]ccc23)s1 [GSK1581427] | 4 |
| Cl.Cl.NC[C@H](Cc1ccc(C(F)(F)F)cc1)NC(=O)c1cc(Br)c(-c2ccnc3[nH]ccc23)s1 [GSK1487252] | 12 |
| Cc1occc1-c1nc(N)c(OC[C@@H](N)Cc2c[nH]c3ccccc23)cc1-c1cc2c(C)n[nH]c2cn1 [GSK1660450] | 22 |
| CN(C)CC(O)COc1ccc(Nc2nccc(-c3cnn4nc(N5CCOCC5)ccc34)n2)cc1 (centres unmarked) [GW767488] | 38 |
| CC(C)N1C(=O)Cc2cc(Nc3ncc(C(F)(F)F)c(NCc4cccc(S(C)(=O)=O)c4)n3)ccc21 | 0 |
| CNC(=O)c1ccccc1Sc1ccc2c(/C=C/c3ccccn3)n[nH]c2c1 | 10 |
| NC(=O)c1cc(-c2ccccc2)cc2c(C3CCNCC3)c[nH]c12 [GSK301362] | 35 |
| C[C@H]1Oc2cc(cnc2N)-c2c(nn(C)c2C#N)CN(C)C(=O)c2ccc(F)cc21 | 0 |
| Cc1ccc2c(-c3ccncc3)c(-c3ccc(F)cc3)nn2c1.Cl [GW461484] | 13 |
| CCN(CC)CCCCNc1ncc2cc(-c3c(Cl)cccc3Cl)c(NC(=O)NC(C)(C)C)nc2n1 | 28 |
| O=C(NCCCN1CCOC1=O)c1cnc(NCc2cc(Cl)ccc2Cl)nc1NC1CCCC1 | 44 |
| Nc1nc(Nc2ccccc2)cc(-c2ccc3c(N)n[nH]c3c2)n1 [GSK2225749] | 0 |
| Cc1ccc(-n2nc(C(C)(C)C)cc2NC(=O)Nc2ccc(OCCN3CCOCC3)c3ccccc23)cc1 [GW839464] | 90.5 |
| O=C(NCCNc1ccnc(NCc2ccc(F)cc2)n1)c1cc2ccccc2s1 [GSK1379944] | 40 |
